# ERG Ets-DNA blk – inhibitors of human ERG Ets domain-DNA interaction; fluorescence polarization, His-ERG Ets domain / labelled DNA; Potency, µM (highest dose often 76.9 µM), hits mostly inhibitors; 0.028% of 370,000 active; P11308; AID 624246; active = well fitted inhibition curve with a large enough effect in the polarisation, with a control signal flat; inconclusive = small, poorly fitted or top-dose-only effect, or effect the other way, or a change in a side signal; inactive = no such curve, though single readings can be large or run the other way; the % refers to the polarisation;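 also: polarization taken with two DNA probes labelled with fluorescein and Texas red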
#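 His-tagged ERG Ets domain (1 uM in the protein solution; 300mM KCl, 50mM Tris-HCl, 1mM EDTA, 1mM DTT, pH 7.5) received compound, then a probe mix of 5 nM fluorescein-DNA and 100nM Texas-615-DNA. Fluorescence polarization was read for both dyes.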
# KAT2A inh – blocks human GCN5L2 histone acetyltransferase; Q92830; GCN5L2 HAT assay, ThioGlo1 CoA-SH fluorescence; Potency, µM (highest dose often 58.9 µM), usual class: inhibitors; 0.21% of 390,000 active; AID 504327
#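 Fluorescence readout, Ex340nm/Em540nm: ThioGlo1 (50uM final) reacts with free CoA thiol released as 20nM GCN5L2 acetylates H3(1-25) peptide (75uM) using acetyl-CoA (70uM). Compound and enzyme sat 15 min beforehand; 20 min room-temperature reaction.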
# BLM inh – inhibitors of human Bloom syndrome helicase BLM | P54132 | Potency, µM (titrated, usually from 56.1 µM), most hits filed as inhibitors | 0.2% of 350,000 active | recombinant BLM DNA unwinding, fluorescence dequenching; also: nearly all actives have a fitted effect of over 35% in size
# APEX1 inh – blocks human APE1 abasic DNA cleavage. recombinant APE1, TAMRA/BHQ-2 abasic DNA cleavage fluorescence. P27695. Potency, µM (top dose mostly 65.8 µM), most hits filed as inhibitors. AID 2517. 0.35% of 350,000 active; also: nearly all actives have a fitted effect of over 55% in size
# Target sequence (P27695 whole entry, looked up): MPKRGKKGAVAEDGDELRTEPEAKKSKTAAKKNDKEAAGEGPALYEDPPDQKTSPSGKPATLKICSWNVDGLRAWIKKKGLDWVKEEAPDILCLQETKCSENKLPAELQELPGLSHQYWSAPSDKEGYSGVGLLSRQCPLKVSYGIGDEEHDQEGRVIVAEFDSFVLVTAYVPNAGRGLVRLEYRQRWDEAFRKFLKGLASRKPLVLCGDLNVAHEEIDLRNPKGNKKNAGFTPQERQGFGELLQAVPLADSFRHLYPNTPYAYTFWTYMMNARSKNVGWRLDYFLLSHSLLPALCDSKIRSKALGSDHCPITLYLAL
#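 Readout is kinetic fluorescence (ex 525, em 598 nm) from cleavage of 50 nM TAMRA/BHQ-2 THF abasic duplex by 0.75 nM APE1, compound added 15 min beforehand at RT.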
# RECQ1 inh – inhibitors of human RECQ1 DNA helicase; RECQ1 DNA unwinding, red fluorescence kinetic read; Potency, µM (titrated, usually from 57.3 µM), usual class: inhibitors; 0.54% of 240,000 active; also: nearly all actives have a fitted effect of over 30% in size
#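 50 nM RECQ1T1 preincubated 15 min with compound in Tris pH 8.0 buffer with MgCl2, DTT, Tween-20 and 2.5 ug/ml poly(dI-dC); started with 200 nM TAMRA/BHQ-2 forked duplex and 2 mM ATP. Unwinding read as fluorescence (525/598 nm), two reads 2 h apart.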
# WRN inhibitor – WRN helicase (human) inhibition; Q14191; WRN helicase unwinding, fluorescent forked duplex, kinetic; Potency, µM (titrated, usually from 114 µM), hits mostly inhibitors; 0.46% of 360,000 active; also: nearly all actives have a fitted effect of over 55% in size
#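 Kinetic fluorescence helicase assay: unwinding of a quenched forked DNA duplex (100 nM final) with 2 mM ATP final raises red fluorescence (525/598 nm). Compounds sat 15 min at room temperature with 20 nM WRN beforehand.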
# Hits are given with their value; . = inactive; ? = inconclusive; / = no result shown; [ ] = dose if it differs, or a comment. Compounds with a hit are over-represented: about 0.88% of the library has one in this group of screens. Unless noted, calls follow the shape of the dose curve; as a rule, active = well fitted curve in the direction sought with a large enough effect; inconclusive = small, poorly fitted or top-dose-only effect, or another doubt; inactive = no such curve, though single readings can be large; an effect the other way counts as inactive or inconclusive.
SMILES,ERG Ets-DNA blk,KAT2A inh,BLM inh,APEX1 inh,RECQ1 inh,WRN inhibitor
COc1ccc(NC(=O)/C(Cl)=C(/Cl)S(=O)(=O)Cc2ccc(C)cc2)cn1,.,.,.,.,.,50µM
COC(=O)C[C@@H]1OC[C@H](Cc2ccccc2)N1S(=O)(=O)c1ccc(C)cc1,/,/,/,/,/,.
Cc1ccc(Oc2coc3cc(OC(=O)c4cccs4)ccc3c2=O)cc1,.,.,.,.,.,.
OCc1ccccc1SSc1ccccc1CO,.,/,/,/,/,14µM
CNc1nc(N)c([N+](=O)[O-])c(NC2CCCCC2)n1,.,.,.,.,/,.
Cc1c(/C=N\NC(=O)C2COc3ccc(C(C)(C)C)cc3O2)c2ccccc2n1C (centres undefined),.,.,.,.,28µM,.
Cc1csc(C(C#N)C(=O)c2ccc(S(=O)(=O)N3CCCC3)cc2)n1 (centres undefined),.,1µM,.,.,.,.
CCNc1nc(NCC)n2c(SCC(=O)Nc3ccccc3C(F)(F)F)nnc2n1,.,.,/,21.2µM,/,.[11.6 µM]
C[C@@H]1CC[C@@H]2C(=O)N3[C@@H](CC[C@@H](C)[C@@H]3c3ccc(-c4ccco4)cc3)C(=O)N2[C@H]1c1ccc(-c2ccco2)cc1,/,/,.[12.4 µM],.[12.4 µM],?,/
CC(C)Oc1cccc(-c2nnc(SCC(=O)Nc3ccc4c(c3)OCCO4)n2N)c1,.,25µM,.,.,.,.
O=C(CCc1nc(-c2ccc(Cl)cc2)no1)NCc1ccccc1CN1CCOCC1,.,.,/,.,/,.
CC(=O)C1=C(OC(=O)C(C)C)c2ccccc2S(=O)(=O)N1Cc1ccccc1,.,.,.,/,/,/
C[N+](C)(C)CCC(=O)c1cccc2ccccc12,/,?,/,.,.,/
OCCCNc1c2ccccc2nc2ccccc12,.,.,.,17µM,/,.[11.6 µM]
O=c1cc(-c2cccc(O)c2)oc2c(O)c(O)ccc12,/,/,.,?,4.47µM,/
Cc1ccc(-c2cc(C(=O)N3CC(C)OC(C)C3)c3ccccc3n2)o1 (centres undefined),.,22µM,/,.,/,.
C/C=C/C(=O)OCC(=O)Nc1cccc(S(=O)(=O)NC2=NCCCCC2)c1,.,.,.,.,.,.
CCOc1ccccc1NC(=O)CCn1c(-c2ccc(OC)cc2)cc(C(C)=O)c1C,.,.,.,/,/,/
Cc1c(C)c2c(OCC(=O)N3CCC(C(=O)O)CC3)cc3c(c2oc1=O)CCC(C)(C)O3,.,16µM,.,.,/,.
Cc1ccc(S(=O)(=O)N2CCc3ccccc3CC2)cc1,.,/,/,/,/,.
Cc1oc(-c2ccc(C(=O)Nc3cccc(C(F)(F)F)c3)cc2)nc1CSc1ccccc1,.,.,.,/,/,/
N#Cc1c(N)sc(=S)c2c1CCCCC2,?,?,.,?,?,20µM
C=CCn1c(O)c(/C=C2\C=NN=C2c2ccccc2)sc1=S,.,?,.,.,.,.
Cc1ccc(-c2nc3scc(CCNC(=O)c4cccc(Br)c4)n3n2)cc1,.,.,.,/,/,/
CC1CCC2C(=O)N3C(CCC(C)C3c3ccc(-c4ccco4)cc3)C(=O)N2C1c1ccc(-c2ccco2)cc1 (centres undefined),/,/,3.5µM,4µM,2.5µM,/
SMILES,ERG Ets-DNA blk,KAT2A inh,BLM inh,APEX1 inh,RECQ1 inh,WRN inhibitor
COc1ccc(-c2nc(Cn3c(=O)cc(-c4ccccc4)c4c(C)nn(C)c43)c(C)o2)cc1OC,.,.,.,/,/,/
CC(C)NC(=O)COc1ncnc2sccc12,.,32µM,.,.,.,.
COc1cccc(Cn2ncc3c4sc(Br)cc4n(C)c3c2=O)c1,/,.,/,.,/,/
Cn1cc(S(=O)(=O)c2ccc(Cl)cc2)c(=O)c2cc(F)c(N3CCCC3)cc21,.,.,.,/,/,/
O=S1(=O)C2CC3C=CC2(O3)C(O)C(Cc2ccccc2)N1Cc1cccc(C(F)(F)F)c1 (centres undefined),/,/,.,.,.,/
CCC(=O)OCCNc1cc(Sc2nc3ccccc3s2)c2nonc2c1[N+](=O)[O-],.,.,.,.,.,.
O=C(COC(=O)/C=C/c1ccco1)NCCN1C(=O)CSC1=O,.,/,/,/,/,.
Cc1cc(C(=O)O)ccc1-c1ccc(/C=C2\NC(=O)N(Cc3ccccc3Cl)C2=O)o1,.,?,.,.,.,50µM
Cn1c2ccccc2c2cc(/C=N/NC(=O)c3cc(O)cc(O)c3)ccc21,.,.,.,13µM,/,?
CC[C@H](C)[C@H](NC(=O)[C@H](Cc1ccc(O)cc1)NC(=O)[C@@H]1CCCN1C(=O)[C@H](CCCN=C(N)N)NC(=O)[C@H](CCCN=C(N)N)NC(=O)[C@@H]1CCCN1C(=O)[C@H](CCCCN)NC(=O)[C@H](CC(N)=O)NC(=O)[C@H](CCC(N)=O)NC(=O)[C@H](Cc1ccc(O)cc1)NC(=O)[C@H](CC(C)C)NC(=O)[C@@H]1CCC(=O)N1)C(=O)N[C@@H](CC(C)C)C(=O)O,/,.,.,.,.,/
O=S(=O)(O)c1cc(Cl)cc(N=Nc2ccc(O)cc2O)c1O,/,/,/,/,/,50.1µM
CCCCCOC(=O)CCN1C(=O)/C(=C2\SC(=S)N(CCC(=O)OCCCCC)C2=O)SC1=S,.,.,.,.,1.6µM,?
COc1ccc2nc(-n3c(O)c(C4=c5ccccc5=NC4=O)[nH]c3=S)sc2c1,.,.,20µM,.,.,25µM
CCCn1c(=O)c2sccc2n2c(CCCC(=O)Nc3ccccc3OCC)nnc12,.,.,.,/,/,/
NC(C(=O)O)C(O)c1ccc(O)c(O)c1 (centres undefined),/,14µM,?,/,/,/
Cc1c(C(=O)Nc2cccc(-c3nc4ccccc4s3)c2)oc2ccc(F)cc12,.,.,.,/,/,/
O=C(NCCn1cccn1)C1CCC(=O)N(CCc2ccc(Cl)cc2)C1 (centres undefined),.,.,.,.,/,.
COC(=O)c1ccccc1-c1c2ccc(=N)cc-2oc2cc(N)ccc12,.,?,/,27µM,/,4.7µM
CC(=O)c1ccsc1-c1c(C)cc2oc(=O)cc(-c3ccccc3)c2c1C,.,.,.,.,22.4µM,.
CC(=O)N(/C=C1\SC(=S)N(c2ccccc2)C1=O)c1ccccc1,.,.,.,.,31.6µM,.
Cc1nc(N=Nc2cc([N+](=O)[O-])ccc2Cl)c(COP(=O)(O)O)c(C=O)c1O,/,?,.,35µM,28µM,/
O=C(O)c1cccc(-n2cccc2/C=C2/SC(=O)N(CC(=O)N3CCCC3)C2=O)c1,.,.,.,13µM,/,56µM

# Compound activity: PubChem, National Center for Advancing Translational Sciences (NCATS)
